Inconclusive results are not listed. Active and inactive are the calls of the source. Unless noted, the call rests on the fitted dose curve; in most records, active means well fitted cell-killing curve with a large enough effect; inconclusive means small, poorly fitted or top-dose-only effect, or effect the other way; inactive means no such curve, though single readings can be large or run the other way.
Key:
[1] = Quantitative High-Throughput drug screen in 47 multiple myeloma cell lines against the NCATS MIPE library collection: VP6_DJ cell viability assay (AID 1919867); further: nearly all actives have a fitted effect of over 40% in size; further: potency means the concentration at half of the fitted maximal effect
Summary of the method: (§1)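 Cells were exposed to library compounds for 48 hours, after which ATP was measured by CellTiter-Glo. Signal was taken as median relative luminescence units.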

[2] = Quantitative High-Throughput drug screen in 47 multiple myeloma cell lines against the NCATS MIPE library collection: UTMC2_PLB cell viability assay (AID 1919868); further: nearly all actives have a fitted effect of over 55% in size; further: potency means the concentration at half of the fitted maximal effect
Summary of the method: as §1

[3] = Quantitative High-Throughput drug screen in 47 multiple myeloma cell lines against the NCATS MIPE library collection: PE2_PLB cell viability assay (AID 1919869); further: nearly all actives have a fitted effect of over 35% in size; further: potency means the concentration at half of the fitted maximal effect
Summary of the method: as §1

[4] = Quantitative High-Throughput drug screen in 47 multiple myeloma cell lines against the NCATS MIPE library collection: PCM6_Riken cell viability assay (AID 1919870); further: nearly all actives have a fitted effect of over 30% in size; further: potency means the concentration at half of the fitted maximal effect
Summary of the method: as §1

[5] = Quantitative High-Throughput drug screen in 47 multiple myeloma cell lines against the NCATS MIPE library collection: RPMI8226_ATCC cell viability assay (AID 1919871); further: nearly all actives have a fitted effect of over 30% in size; further: potency means the concentration at half of the fitted maximal effect
Summary of the method: as §1

[6] = Quantitative High-Throughput drug screen in 47 multiple myeloma cell lines against the NCATS MIPE library collection: KMS11_JCRBsus cell viability assay (AID 1919873); further: nearly all actives have a fitted effect of over 50% in size; further: potency means the concentration at half of the fitted maximal effect
Summary of the method: as §1

[7] = Quantitative High-Throughput drug screen in 47 multiple myeloma cell lines against the NCATS MIPE library collection: KMS28BM_JCRB cell viability assay (AID 1919874); further: nearly all actives have a fitted effect of over 35% in size; further: potency means the concentration at half of the fitted maximal effect
Summary of the method: as §1

[8] = qHTS drug screen for cell cycle checkpoint inhibitors in PARPi-resistant BRCA-mutant ovarian cancer cell lines. (AID 1963452; calls by dose curve); conditions: PEO1/OlaR viability, CellTiter-Glo luminescence, 96 h, stronger effect = lower value
Summary of the method: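 PEO1, PEO4 and PEO1/OlaR ovarian cancer cells, 600 per well, exposed 96 h at 37C to a dilution series. Viability read by CellTiter-Glo luminescence, normalized to DMSO and empty wells; activity summarized as Z-AUC.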

[9] = Quantitative High-Throughput drug screen in 47 multiple myeloma cell lines against the NCATS MIPE library collection: OPM2_DSMZ cell viability assay (AID 1919872); further: nearly all actives have a fitted effect of over 30% in size; further: potency means the concentration at half of the fitted maximal effect
Summary of the method: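 Relative luminescence from CellTiter-Glo served as the viability signal, referenced to DMSO-treated (100%) and cell-free medium (0%) controls. Treatment lasted 48 hours at 37C with 500 cells per well.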

[10] = measured here: PEO1 parental Z-AUC

| Structure (SMILES) | Potency [1] | Potency [2] | Potency [3] | Potency [4] | Potency [5] | Potency [6] | Potency [7] | Z-AUC [8] | Z-AUC [8, 10] | Z-AUC ([8]; measured here: PEO4 Z-AUC) | Potency [9] |
| --- | --- | --- | --- | --- | --- | --- | --- | --- | --- | --- | --- |
| CN(C)CCCN1c2ccccc2CCc2ccc(Cl)cc21 | 0.935 µM (active) | 0.833 µM (active) | 2.64 µM (active) | 0.469 µM (active) | 16.6 µM (active) | 20.9 µM (active) | 20.9 µM (active) | -0.0245 (inactive) | -0.498 | -0.622 | – |
| Nc1nc2c(ncn2COC(CO)CO)c(=O)[nH]1 | 18.7 µM (active) | – | – | 23.5 µM (active) | 26.4 µM (active) | 18.7 µM (active) | 29.6 µM (active) | 1.34 (inactive) | 1.36 | 1.37 | 23.5 µM (active) |
| COc1cc2nc(N3CCN(C(=O)c4ccco4)CC3)nc(N)c2cc1OC | 10.5 µM (active) | 11.8 µM (active) | 10.5 µM (active) | 7.43 µM (active) | – | 13.2 µM (active) | 10.5 µM (active) | – | – | – | – |
| CCC1(c2ccccc2)C(=O)NCNC1=O | 4.69 µM (active) | – | 2.96 µM (active) | 3.72 µM (active) | – | inactive | inactive | 1.12 (inactive) | 0.974 | 1.04 | inactive |
| CN(C)C(=O)C(CCN1CCC(O)(c2ccc(Cl)cc2)CC1)(c1ccccc1)c1ccccc1 | 20.9 µM (active) | 18.7 µM (active) | – | 20.9 µM (active) | 20.9 µM (active) | 10.5 µM (active) | 18.7 µM (active) | -1.16 (inactive) | -0.647 | -0.794 | 18.7 µM (active) |
| CC(CCc1ccc(O)cc1)NCCc1ccc(O)c(O)c1 (stereo not drawn) | 16.6 µM (active) | – | – | 20.9 µM (active) | 18.7 µM (active) | 26.4 µM (active) | 26.4 µM (active) | – | – | – | 18.7 µM (active) |
| CN1C(C(=O)Nc2ccccn2)=C(O)c2ccccc2S1(=O)=O | inactive | – | inactive | inactive | inactive | inactive | – | 0.47 (inactive) | 0.178 | 0.354 | inactive |
| Clc1ccc2nsnc2c1NC1=NCCN1 | inactive | inactive | – | inactive | – | inactive | inactive | 1.68 (inactive) | 1.11 | 1.24 | inactive |
| CS(=O)(=O)CCNCc1ccc(-c2ccc3ncnc(Nc4ccc(OCc5cccc(F)c5)c(Cl)c4)c3c2)o1 | 1.66 µM (active) | 1.18 µM (active) | 1.66 µM (active) | 1.18 µM (active) | 26.4 µM (active) | 20.9 µM (active) | – | 0.292 (inactive) | 0.248 | 0.473 | 16.6 µM (active) |

Reference: PubChem BioAssay (NCATS)
